Compound activity: PubChem, National Center for Advancing Translational Sciences (NCATS)
In the library only some 7.3% were active in any assay of this set; here they are far more common.
NPC1 promoter act – activators of NPC1 promoter; Huh7 NPC1 promoter luciferase reporter, 24 h; Potency, µM (titrated, usually from 9.22 µM), for the others: top-dose activation, most hits filed as activators; 320,000 tested, 2.4% active; AID 485313; note: % of control where 0% means no effect; nearly all actives have a fitted effect of over 60% in size
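Huh7 reporter cells (NPC1 promoter driving luciferase) are dosed with compound for 24 h at 37 °C, 5% CO2; luciferase detection reagent is then added and luminescence measured after 10 min at ambient temperature.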
Rab9 promoter act – activates the Rab9 promoter. Huh7 Rab9 promoter-luciferase reporter, luminescence, 24 h. Potency, µM (top dose mostly 9.22 µM), without a hit: top-dose activation, negative = inhibition, most hits filed as activators. 320,000 tested, 2.8% active; note: % of control where 0% means no effect; nearly all actives have a fitted effect of over 60% in size
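Huh7 reporter line, Rab9 promoter upstream of luciferase. Compound exposure 24 h at 37 °C in reduced-serum medium with 10% FBS. Read-out: luminescence.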
FLuc counter – firefly luciferase modulation, counter-screen for miR-21 project; P08659; purified FLuc, Km substrates, luminescence inhibition; Potency, µM (highest dose often 57.5 µM), without a hit: top-dose activity change, negative = inhibition, hits mostly inhibitors; 360,000 tested, 6.9% active;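 note: plate controls were vehicle for no effect and reference inhibitor for full effect; nearly all actives have a fitted effect of over 55% in size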
Target sequence (P08659 whole entry, looked up): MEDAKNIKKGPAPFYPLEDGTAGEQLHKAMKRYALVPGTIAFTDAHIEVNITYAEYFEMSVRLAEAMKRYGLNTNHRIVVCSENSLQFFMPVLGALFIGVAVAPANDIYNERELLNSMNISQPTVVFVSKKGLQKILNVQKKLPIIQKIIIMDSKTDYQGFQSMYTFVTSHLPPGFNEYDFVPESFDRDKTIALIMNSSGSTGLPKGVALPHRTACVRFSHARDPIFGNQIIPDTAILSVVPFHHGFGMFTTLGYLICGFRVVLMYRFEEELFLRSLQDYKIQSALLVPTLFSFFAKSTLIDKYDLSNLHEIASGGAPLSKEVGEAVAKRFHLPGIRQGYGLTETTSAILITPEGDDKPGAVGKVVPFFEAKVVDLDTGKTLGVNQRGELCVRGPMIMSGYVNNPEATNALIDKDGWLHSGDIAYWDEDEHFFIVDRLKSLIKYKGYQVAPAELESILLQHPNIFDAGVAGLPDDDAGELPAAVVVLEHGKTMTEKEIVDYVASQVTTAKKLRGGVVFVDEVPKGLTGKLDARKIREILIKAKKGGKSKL
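Purified P. pyralis luciferase, 10 nM final, with Km-level 10 uM D-luciferin and 10 uM ATP in 50 mM Tris acetate pH 7.5, 10 mM Mg acetate, 0.01% Tween-20, 0.05% BSA; 6-point qHTS titration about 60 µM downward; luminescence read.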
KinaseGlo FLuc – counter-screen: inhibitors of Kinase-Glo firefly luciferase; 200,000 tested, 0.28% active; Kinase-Glo luciferase, ATP luminescence, 8 min; Potency, µM (titrated, usually from 38.3 µM), inactives show at the highest dose activity change, negative = inhibition, most hits filed as inhibitors; Q27757; AID 1379; note: % is set by controls: 0 for no effect and ±100 for the full control effect; nearly all actives have a fitted effect of over 60% in size
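Recombinant Kinase-Glo luciferase, 10 uM ATP (linear range), luciferin; imidazole pH 7.2 / KCl / MgCl2 / Tween / BSA buffer; 8 min RT; luminescence.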
SMN2 splice enh – enhancers of SMN2 splice variant expression; HEK293 SMN2-luciferase splicing reporter, luminescence, 30-36 h; Potency, µM (doses to about 46.1 µM), for the others: at the highest dose activity change, positive = activation, usual class: activators; 210,000 tested, 2.8% active; AID 1458; note: % of control where 0% means no effect; nearly all actives have a fitted effect of over 55% in size
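HEK293 cells carry an SMN2 […]–luciferase reporter in which exon 7 inclusion puts luciferase in frame. Cells were plated 10-12 h before compound addition, then incubated 30-36 h at 37C. ONE-Glo luminescence was read; sodium butyrate at 4.5 mM final served as control.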
An asterisk follows results filed as active. Calls come from the whole dose curve; as a rule, active = well fitted curve in the direction sought with a large enough effect; inconclusive = small, poorly fitted or top-dose-only effect, or another doubt; inactive = no such curve, though single readings can be large; an effect the other way counts as inactive or inconclusive. Potency is the fitted concentration of half-maximal effect.

For Cn1ncc(N=Cc2ccccc2[N+](=O)[O-])c1C(N)=O the results were NPC1 promoter act 2.9%, Rab9 promoter act -1.9% and FLuc counter 0.7%.
`O=C(NCCc1ccccc1)c1cc(-c2ccc(Br)cc2)on1` gave FLuc counter -6.8% and SMN2 splice enh -7.2%.
`O=C(Nc1ccc2oc(-c3ccc4ccccc4c3)nc2c1)c1ccc(Cl)c(Cl)c1` gave FLuc counter -6.9% and SMN2 splice enh 3.0%.
Screening N/C(=N\OC(=O)c1cccc2ccccc12)c1ccc(Br)cc1 returned NPC1 promoter act 14.8%, Rab9 promoter act 13.5%, FLuc counter inconclusive, KinaseGlo FLuc 1.0% and SMN2 splice enh inconclusive.
O=C(O)c1ccc(/C=C2\COc3ccccc3C2=O)cc1 was read as NPC1 promoter act -2.9%, Rab9 promoter act -7.7% and FLuc counter 19µM*.
Screening CS(=O)(=O)C1=NSC2=NC(=O)/C(=C\c3cccn3-c3ccc(Cl)cc3)C(=N)N21 returned NPC1 promoter act -0.2%, Rab9 promoter act -9.6%, FLuc counter -1.3%, KinaseGlo FLuc -2.0% and SMN2 splice enh 9.6%.
Screening COc1ccc(/C=C2\SC(=S)N(CCC(=O)Nc3ccc(C(=O)O)cc3)C2=O)cc1OC returned NPC1 promoter act 3.2%, Rab9 promoter act 0.0% and FLuc counter inconclusive.
`O=[N+]([O-])c1ccc(Cl)c(S(=O)(=O)Nc2ccc(-c3ccc(N4CCOCC4)nn3)cc2)c1` gave NPC1 promoter act 6.6%, Rab9 promoter act -1.5% and FLuc counter 15.1µM*.
`C/C=C/C(=O)OCC(=O)Nc1ccc(SC(F)F)cc1` gave NPC1 promoter act -26.6%, Rab9 promoter act 0.8%, FLuc counter 16.9µM*, KinaseGlo FLuc -1.3% and SMN2 splice enh 5.3%.
CNC(=O)c1ccc(-c2ccccc2)s1 was read as NPC1 promoter act inconclusive, Rab9 promoter act inconclusive, FLuc counter 13.5µM*, KinaseGlo FLuc -0.9% and SMN2 splice enh 6.6%.
`CCOc1ccc(Cn2c(CNS(=O)(=O)c3ccc([N+](=O)[O-])cc3)nc3cccnc32)cc1` gave FLuc counter -0.4%.
CCc1ccc(C2C(C(=O)Nc3ccccc3OC)=C(C)Nc3c(C(=O)Nc4ccc(C)cc4)cnn32)cc1 (centres undefined) was read as FLuc counter -5.6%.
COc1ccc(-c2csc(C)n2)cc1Br was read as NPC1 promoter act 13.7%, Rab9 promoter act 24.7%, FLuc counter 15.1µM*, KinaseGlo FLuc -5.6% and SMN2 splice enh 16.6%.
`CCOc1ccc(NC(=O)CNc2ccc(C)cc2Cl)cc1` gave NPC1 promoter act -1.1%, Rab9 promoter act -4.6%, FLuc counter 9.53µM*, KinaseGlo FLuc 1.7% and SMN2 splice enh -7.7%.
Screening CCc1ccc(NC(=O)N(Cc2cn(CC)c3ccccc23)C2CCCCC2)cc1 returned FLuc counter inconclusive and SMN2 splice enh 12.6µM*.
`COCC(C)NC(=O)CCc1nnc(C2(c3ccc(Cl)cc3)CCC2)o1` (centres undefined) gave NPC1 promoter act 22.4%, Rab9 promoter act inconclusive and FLuc counter 23.9µM*.
For COc1ccc(CCNC(=O)Cn2c(=O)nc(-c3ccccc3F)c3cc(Cl)ccc32)cc1OC the results were FLuc counter -3.5%.
For CCOc1ccc(NC(=O)NCc2cccn2C)cc1 the results were NPC1 promoter act inconclusive, Rab9 promoter act 19.7% and FLuc counter inconclusive.
COc1cc(/C=N/N2CCOCC2)ccc1OCc1ccccc1 was read as NPC1 promoter act 0.1%, Rab9 promoter act 6.6%, FLuc counter -17.4%, KinaseGlo FLuc -1.8% and SMN2 splice enh inconclusive.
Screening CCOC(=O)C1(Cc2cccc(OC)c2)CCCN(C(=O)c2cc(C)[nH]n2)C1 (centres undefined) returned NPC1 promoter act -2.6%, Rab9 promoter act -2.4%, FLuc counter 1.0% and KinaseGlo FLuc 0.4%.
For CC(C)(C)n1ncc2c(=O)n(Cc3cccc(C#N)c3)cnc21 the results were FLuc counter 3.5%.
Screening CCC(Oc1ccc(F)cc1)C(=O)Nc1c(C(=O)c2ccc(C)cc2)oc2ccccc12 (centres undefined) returned FLuc counter 2.6% and SMN2 splice enh 5.0%.
For Cc1cccc(CSc2cn(CC(=O)N3CCCC3)c3ccccc23)c1 the results were FLuc counter 15.1µM*.
`O=C(NCc1cccs1)c1nc(-c2cccs2)no1` gave NPC1 promoter act inconclusive, Rab9 promoter act inconclusive, FLuc counter inconclusive, KinaseGlo FLuc -0.5% and SMN2 splice enh inconclusive.
Screening CCN(CC)c1ccc(C(=O)OCC(=O)Nc2sccc2C#N)cc1 returned NPC1 promoter act 3.16µM*, Rab9 promoter act 2.82µM*, FLuc counter 12µM*, KinaseGlo FLuc 5.1% and SMN2 splice enh 10µM*.
Cc1ccc(CNc2ccc(N3CCOCC3)cc2)cc1 was read as NPC1 promoter act 3.98µM*, Rab9 promoter act 2.82µM* and FLuc counter 8.49µM*.
`C/C(=N\NC(=O)c1ccc(Cl)cc1)c1cccnc1` gave NPC1 promoter act inconclusive, Rab9 promoter act inconclusive and FLuc counter 16.9µM*.
For O=C(Nc1cccc([N+](=O)[O-])c1)c1ccc2nsnc2c1 the results were NPC1 promoter act -1.3%, Rab9 promoter act -1.0% and FLuc counter -27.4%.
`O=C(O)/C=C/c1ccccc1Oc1ccc(Cl)cc1Cl` gave NPC1 promoter act -0.1%, Rab9 promoter act -2.5%, FLuc counter 15.1µM*, KinaseGlo FLuc -1.7% and SMN2 splice enh 3.1%.
Screening Cc1cccc2nc(Cn3c(=O)n(-c4ccc(Cl)cc4)c(=O)c4c5c(sc43)CCC5)cc(=O)n12 returned FLuc counter -4.1% and SMN2 splice enh 4.4%.
`CC(/C=N/NC(=O)CSc1nnc(SCc2ccccc2)s1)=C\c1ccco1` gave NPC1 promoter act -1.1%, Rab9 promoter act 3.2%, FLuc counter 21.3µM*, KinaseGlo FLuc -4.6% and SMN2 splice enh 16.9%.
For Cc1ccc(CN2CCN(CC(=O)N/N=C/c3ccccc3F)CC2)cc1 the results were NPC1 promoter act 5.7%, Rab9 promoter act inconclusive and FLuc counter 1.69µM*.
Screening COc1ccc(N2CCN(C(=O)CCn3nc(C)c(S(=O)(=O)N4CCCC4)c3C)CC2)cc1 returned FLuc counter -1.7%.
Screening CCc1ccc(-c2nc(CSCC(=O)NCc3ccc(C)cc3)c(C)o2)cc1 returned FLuc counter 19µM* and SMN2 splice enh -37.0%.
COC(=O)[C@H](COC(C)(C)C)NC(=O)O[C@@H]1Cc2cc(OC)ccc2O[C@H]1c1cccc(OC)c1 was read as KinaseGlo FLuc -0.3% and SMN2 splice enh -9.4%.
Screening Cc1c2c(=O)n(-c3nc4ccccc4s3)nc-2cc(O)n1Cc1ccccc1 returned NPC1 promoter act -4.9%, Rab9 promoter act -15.7% and FLuc counter 6.75µM*.
Screening CCCNC(=O)CCc1nnc2ccc(N3CCN(c4cccc(OC)c4)CC3)nn12 returned FLuc counter 2.5%.
COc1ccc(C)c2sc(NC(=O)c3ccc(S(=O)(=O)N4CCOCC4)cc3)nc12 was read as FLuc counter -17.6%.
